Shown are actives, neighbours in structure and some others; about 4.4% of the full set was active somewhere.
PfHsp90 set2 = growth inhibition of PfHsp90-expressing yeast, primary screen, antimalarial PfHsp90 inhibitor project, S. cerevisiae, BacTiter-Glo luminescence, single point, set 2; BacTiter-Glo ATP, 48 h; yeast lacking PDR1 and PDR3 efflux regulators; inhibition, % at 9.4 µM; actives 0.32% (n = 310,000); AID 504621, 2011;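 active = every replicate shows inhibition above about 80%, whatever the replicate mean, limit read from the data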;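 also: 0% = DMSO neutral controls and 100% = 20 µM radicicol positive controls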
tim23-1 inh = growth inhibitors of tim23-1 mutant yeast, primary screen, luminescence, uHTS | S. cerevisiae tim23-1 growth, BacTiter-Glo luminescence, 24 h | inhibition, % at 20 µM | actives 1.3% (n = 330,000) | AID 463212, 2010;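 active = growth inhibition of the mutant yeast at or above 50%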;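 also: temperature-sensitive mutant grown at 25 °C; plate controls were DMSO-treated mutant yeast for no effect and medium wells lacking yeast for full effect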
TIM10 inh = growth inhibitors of isogenic TIM10 control yeast, primary screen, counter-screen for tim10-1 yeast inhibitor project, luminescence, uHTS; S. cerevisiae TIM10 strain growth, BacTiter-Glo luminescence, 24 h; inhibition, % at 10 µM; actives 1.4% (n = 330,000);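 active = inhibition of 40% or more at the single tested concentration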;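 also: wild-type TIM10 isogenic control strain grown at permissive 25 °C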
tim10-1 inh = growth inhibitors of tim10-1 mutant yeast, primary screen, luminescence, uHTS | S. cerevisiae tim10-1 ts strain growth, BacTiter-Glo, 24 h | inhibition, % at 20 µM | actives 2.2% (n = 330,000) | AID 463190, 2010;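 active = inhibition of at least 40%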;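 also: mutant grown at 25 °C; 0% = DMSO wells with yeast and 100% = wells holding no yeast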
SUMO Mot1 rescue = yeast Mot1-301 growth rescue at high temperature, primary screen, SUMOylation pathway inhibitor project, S. cerevisiae, ATP luminescence, 38.5C. S. cerevisiae Mot1-301 growth rescue; percent above DMSO median, 100 means doubled. growth rescue, % at 18.8 µM. actives 1% (n = 320,000);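 active = every valid replicate shows activation above 250% relative to neutral control wells; inactive = the rest, any valid replicate at or below 250%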;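 also: OY570 slx delta 5 strain wells were the positive control but not used for scaling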
tim10-1 conf = growth inhibitors of tim10-1 mutant yeast, confirmation, single concentration, luminescence, S. cerevisiae. shares compounds with tim10-1 inh. S. cerevisiae tim10-1 ts strain growth, BacTiter-Glo, 24 h. inhibition, % at 20 µM. actives 56% (n = 7,400). AID 463213, 2010;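 active = inhibition of yeast growth at or above a set limit in either of two repeat tests at 20 µM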;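 also: tim10-1 mutant grown at permissive 25 °C to find synthetic lethal compounds; 0% = DMSO yeast wells and 100% = medium wells without yeast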
tim10 confirm = growth inhibitors of wild-type TIM10 yeast, confirmation, counter-screen for tim10-1 synthetic lethality project, single concentration, luminescence, S. cerevisiae | shares compounds with TIM10 inh | actives 63% (n = 4,600) | AID 463215, 2010 | inhibition, % at 10 µM | S. cerevisiae tim10 strain growth, BacTiter-Glo luminescence, 24 h;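 active = inhibition of yeast growth at or above a set limit in either of two replicates at 10 µM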;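 also: this counterscreen used the strain with wild-type TIM10; 0% = yeast with DMSO and 100% = medium wells lacking yeast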
tim23-1 confirm = tim23-1 mutant yeast growth inhibitors, confirmation, luminescence, single concentration | inhibition, % at 20 µM | shares compounds with tim23-1 inh | actives 83% (n = 4,400) | AID 463218, 2010 | S. cerevisiae tim23-1 growth, BacTiter-Glo luminescence, 24 h;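 active = inhibition above about 39% in either of two replicate wells at 20 µM, limit read from the data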;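 also: temperature-sensitive tim23-1 mutant grown at 25 °C; 0% = DMSO wells with yeast and 100% = medium wells without yeast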
An asterisk follows results filed as active; . = no result shown.

SMILES	PfHsp90 set2	tim23-1 inh	TIM10 inh	tim10-1 inh	SUMO Mot1 rescue	tim10-1 conf	tim10 confirm	tim23-1 confirm
O=C(CCl)NC(Cc1c[nH]c2ccc(OCc3ccccc3)cc12)C(=O)O (stereo unspecified)	7	3	-6	7	6	.	.	.
Cc1ccc(CNc2oc(-c3cccs3)nc2C#N)cc1	-12	52*	18	44*	-3	26	.	46*
Cc1cc(C)c2cc3c(N)c(C(=O)N4CCc5ccccc5C4)sc3nc2c1	-10	28	24	28	-13	.	.	.
Cc1cc(C)nc(S/C=C/C(=O)c2ccc(F)cc2)n1	.	56*	48*	41*	3	28	39*	46*
CC(C)Oc1ccc(C(=O)/C=C2/C(=O)Nc3ccccc32)cc1	107*	88*	76*	69*	190	76*	69*	85*
Cc1c(C(=O)NCCCN2CCOCC2)sc2ncnc(N3CCN(c4ccccc4)CC3)c12	-4	.	.	.	.	.	.	.
Cc1ccnc(NC(=O)c2ccc(C(=O)c3ccccc3)cc2)c1	12	27	-4	9	197	.	.	.
CCOC(=O)COc1c(C=O)cc(Br)cc1OC	.	61*	65*	45*	-12	36*	53*	75*
Cc1ccc(OCC(=O)N(C)CC(=O)Nc2ccc(Cl)c(C(F)(F)F)c2)c([N+](=O)[O-])n1	11	9	6	14	124	.	.	.
O=S(=O)(Nc1ccc(S(=O)(=O)Nc2ccccc2)cc1)c1ccccc1	2	5	-4	19	-7	.	.	.
NS(=O)(=O)c1ccc(CCNC(=O)c2ccc(Cl)c(S(=O)(=O)NCc3ccco3)c2)cc1	-2	-12	0	-5	9	.	.	.
CCOC(=O)N1CCc2c(sc(NC(=O)c3ccc(Cl)s3)c2C(N)=O)C1	.	66*	35	43*	-6	46*	.	68*
c1ccc(-c2noc(-c3ccc4c(c3)OCO4)n2)nc1	69	52*	34	49*	57	40*	.	60*
CCCN1C(=O)/C(=C2\SC(N3CCCCC3)=NC2=O)c2ccccc21	9	50*	30	42*	.	32*	.	48*
O=C(Nc1ccc(Cl)cc1Cl)c1ccc2c(c1)OCCO2	9	20	2	4	0	.	.	.
O/C=c1\ccc2cccc3nc(C(F)(F)F)nc1c23	8	50*	52*	63*	104	54*	51*	50*
Cc1oc2ccc(O)cc2c1C(=O)c1ccc(Br)cc1	-24	40	-41	11	25	.	.	.
CC(C)CNC(=O)C(=O)NCC1OCCCN1S(=O)(=O)c1ccc2c(c1)OCCO2 (stereo unspecified)	10	0	-7	-5	-8	.	.	.
N/C(=N\OC(=O)c1cccc(Cn2cc(C(F)(F)F)ccc2=O)c1)c1ccc(Cl)cc1	12	51*	3	44*	-9	56*	.	60*
COc1ccc(/C=C/C(=O)N2CCN(c3ccccc3)CC2)cc1S(=O)(=O)N1CCOCC1	5	7	14	5	-18	.	.	.
COc1ccc(S(=O)(=O)CC(=O)c2cc3cc(Br)ccc3oc2=O)cc1	10	72*	30	62*	62	50*	.	85*
CC(C)N=C1NN=C(c2cccs2)CS1	-20	16	11	-11	17	.	.	.
Cc1ccc(C(C)C)c(OCC(=O)N/N=C/c2cccn2C)c1	8	42	11	39	2	.	.	.
CN=c1scc(-c2cccs2)n1/N=C/c1ccc(O)c(O)c1O	10	71*	32	42*	-21	19	.	84*
O=C(c1ccc([N+](=O)[O-])o1)N1CCOCC1	-9	24	8	-3	-7	.	.	.
SMILES	PfHsp90 set2	tim23-1 inh	TIM10 inh	tim10-1 inh	SUMO Mot1 rescue	tim10-1 conf	tim10 confirm	tim23-1 confirm
CC/C(=C(\c1ccccc1)c1ccc(OCCN(C)C)cc1)c1ccccc1	-9	43	29	33	11	.	.	34
CCN(CC)CCn1nc2c3c(cccc3c1=O)-c1ccccc1-2	30	-31	-1	3	32	.	.	.
Cc1ncc([N+](=O)[O-])n1CC(=O)Nc1ccc(Br)cc1	1	6	-7	14	-8	.	.	.
COc1ccc(-n2c(Cc3cccn3C)nnc2SCC(=O)Nc2ccccc2)cc1	-13	20	11	21	-12	.	.	.
CC(C(=O)Nc1ccc(S(=O)(=O)N2CCCC2)cc1)N1CCCC(C(N)=O)C1 (stereo unspecified)	6	-7	4	10	.	.	.	.
CC(C)[C@H](N[C@@H](C)c1ccccc1)c1c(O)ccc2ccccc12	-12	50*	22	45*	3	35*	.	40*
Cc1ccc(C(=O)/C=C/c2c[nH]c3ccccc23)cc1	-29	80*	36	44*	-12	23	.	44*
Nc1ncnc2c1ncn2C1OC(COP(=O)(O)O)C(O)C1O (stereo unspecified)	97*	81*	73*	85*	-58	84*	60*	88*
NNc1nc(-c2ccccc2)cc(-c2ccccc2O)n1	25	55*	48*	44*	11	47*	42*	59*
O=C(O/N=C(\c1ccccc1)c1ccncc1)c1ccccc1F	6	51*	30	50*	6	37*	.	61*
COc1ccccc1C/C(N)=N/OC(=O)c1cccc([N+](=O)[O-])c1C	-4	78*	83*	46*	-4	33*	-32	74*
N/C(=N\OC(=O)c1cccc(Br)c1)c1ccccc1	4	83*	83*	66*	10	58*	86*	73*
